Only a selection was taken, and hits are over-represented in it overall.
Lassa entry inh = Lassa virus entry inhibition | Lassa virus pseudotype entry inhibition, cell reporter | Potency, µM (titrated, usually from 37.9 µM), for inactives: top-dose activity change, negative = inhibition, most hits filed as inhibitors | hit rate 1.2% among 300,000 | AID 540256; calls by dose curve; tested in HEK293 cells; also: potency is read from the fitted curve at half-maximal effect; % is scaled to controls: 0 for no effect and ±100 for the full control effect; nearly all actives have a fitted effect of over 50% in size
CHX counter = affects cycloheximide protein synthesis inhibition readout, counter-screen. cell reporter, cycloheximide protein synthesis inhibition counterscreen. max response, %. hit rate 12% among 300,000. AID 2314; in the data active = max response mostly above about 13%, no sharp cut-off; inactive = mostly below about 14%; also: read at 38.3 µM for the half of the compounds with a filed dose; 0% is about no effect
Shiga inhibitor = blocks Shiga toxin action in Vero cells | inhibition, % at 38.7 µM | hit rate 9.2% among 290,000 | Vero cells, Shiga toxin protein synthesis inhibition reporter | AID 2315; in the data active = inhibition mostly above about 28%, no sharp cut-off; inactive = mostly below about 43%; also: 0% is about no effect
MARV entry inh = inhibitors of Marburg virus binding or cell entry; Marburg virus pseudotyped entry inhibition, cell reporter; Potency, µM (series often up to 37.8 µM), for the others: top-dose activity change, negative = inhibition, hits mostly inhibitors; hit rate 1.8% among 300,000; calls by dose curve; tested in HEK293 cells; also: potency is read from the fitted curve at half-maximal effect; % is scaled to controls: 0 for no effect and ±100 for the full control effect
AMA1-RON2 inh = inhibitors of Plasmodium falciparum AMA1-RON2 interaction. AlphaScreen AMA1-biotinylated RON2 peptide binding. Potency, µM (series often up to 58.2 µM), without a hit: top-dose activity change, negative = inhibition, hits mostly inhibitors. hit rate 0.2% among 360,000; active = well fitted inhibition curve with a large enough effect; inconclusive = small, poorly fitted or top-dose-only effect; inactive = no such curve, though single readings can be large or run the other way;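 also: potency is read from the fitted curve at half-maximal effect; 0% = vehicle wells and -100% = peptide control; nearly all actives have a fitted effect of over 45% in size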
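AMA1 (3D7) with his tag at 25 nM final met compounds first, then biotinylated RON2 peptide at 25 nM; detection used donor plus acceptor beads, 10 µg/mL apiece, read by AlphaScreen after 30 min at room temperature.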
Starred values were filed as active, the others as inactive; u = inconclusive; x = no result given; + = active, no number; ! = not active in a repeat; [ ] = another dose, or the depositor's remark.

SMILES | Lassa entry inh | CHX counter | Shiga inhibitor | MARV entry inh | AMA1-RON2 inh
CSc1c(SCc2ccccc2)cnn(-c2ccccc2)c1=O | 5.2µM* | 2 | -12 | 28% | -22%
COc1ccc(NC(=O)c2cc(C)on2)cc1 | x | 56* | 89* | x | -1%
Cc1cc(Cl)ccc1OCC(=O)O[C@@H](C)C(=O)N(C)C | x | x | x | 4% | x
CCOC(=O)c1c(C)[nH]c(C(=O)OCC(=O)N(CC(C)C)C2CCS(=O)(=O)C2)c1C (stereo not drawn) | x | x | x | x | 3%
COCCNC(=O)CSc1nc2ccc(N3CCOCC3)cc2c(=O)n1CCc1ccccc1 | -29% | 14* | + | -11% | 26%
CCN(CC)S(=O)(=O)c1cccc(C(=O)NC(C)C(c2cccs2)N2CCCC2)c1 (stereo not drawn) | x | -5 | -6 | x | -4%
Cc1ccc(-c2noc(CSc3nnc(CCc4ccccc4)n3-c3ccccc3)n2)cc1 | u | 2 | -9 | u | -2%
COc1cc(C(Nc2ccccn2)c2c(NC(=O)c3ccco3)sc(C)c2C)cc(OC)c1OC (stereo not drawn) | -34% | 29* | 76* | -23% | -27%
Cc1ccc(Cl)cc1Nc1nc(-c2cccnc2)cs1 | x | 17* | x | x | -10%
Clc1ccc(-c2csc(Nc3cccnc3)n2)cc1 | -1%[46.1 µM] | 12 | 34 | u | -4%
CC(=O)Nc1cc(-c2cccc(C(=O)NCCO)c2)cn2c(-c3ccc(F)c(Cl)c3)cnc12 | x | x | x | x | 23%
Cc1ccc(NC(=O)Nc2cccs2)cc1 | u | 28* | 64* | u | 16%
O=C(NNC(=O)c1ccc2ccccc2c1O)c1cccs1 | u | 12 | 17 | u | 28%
Cn1c(CNC(=O)c2ccccc2F)cc2ccccc21 | x | 16* | -2 | x | 5%
O=C(Nc1ccc(SC(F)F)cc1)c1cc(-c2ccc3c(c2)OCCO3)on1 | u | x | x | -19%[46.1 µM] | x
COc1ccc(C(=O)Nc2nc(C)c(C(=O)N(C)C)s2)cc1OC | -13% | 30* | 16 | 24% | 3%
COc1ccccc1N1CCN(C(=O)C2CCN(S(=O)(=O)c3cn(C)cn3)CC2)CC1 | 12%[46.1 µM] | x | x | x | x
O=C(Nc1ccc(Cl)cc1)c1ccc2nsnc2c1 | u | 35* | 97* | u | -9%
COc1cn(CC(=O)Nc2c(C)cc(C)cc2C)c(CN2CCCCC2)cc1=O | 2%[46.1 µM] | x | x | x | x
Cc1c(C(=O)NCc2ccc3c(c2)OCO3)oc2ccc(S(=O)(=O)N3CCCCCC3)cc12 | -27% | -3 | -12 | 13µM* | -5%
CN1CCN(CCCN2c3ccccc3Sc3ccc(C(F)(F)F)cc32)CC1 | 13µM* | -3 | -16 | 6.5µM* | u
CCC(Sc1nc2ccsc2c(=O)n1-c1ccc(Cl)c(C)c1)C(=O)NCc1ccco1 (stereo not drawn) | -17% | 25* | 44* | u | -11%
O/N=C/c1ccccc1OCc1ccc(Cl)cc1 | u | 44* | 63* | -13% | 8%
Cc1ccc(-n2c(=O)c3c4c(sc3n(CC(=O)C(C)(C)C)c2=O)CCCCC4)cc1C | 3%[46.1 µM] | x | x | 2%[46.1 µM] | x
CC(=O)NCCc1ccc(C(=O)COC(=O)c2cc(C)oc2C)cc1 | 11%[46.1 µM] | x | x | u | -17%
SMILES | Lassa entry inh | CHX counter | Shiga inhibitor | MARV entry inh | AMA1-RON2 inh
COc1ccc(Cc2nc3ccc(C(=O)N4CCCCC4CCO)cc3o2)cc1 (stereo not drawn) | x | 24 | 16 | x | 0%
Cc1ccc(NC(=O)CN2CCCCCC2)cc1[N+](=O)[O-] | 3% | 42* | 103* | -12%[46.1 µM] | 0%
O=C(COC(=O)COc1ccccc1)Nc1cccc([N+](=O)[O-])c1 | -6% | 2 | -13 | 1%[46.1 µM] | -3%
Cc1csc(C(C#N)C(=O)c2cc3ccccc3o2)n1 (stereo not drawn) | u | 25* | 55* | u | 8%
CCN(CC)S(=O)(=O)c1ccc(N2CCCCC2)c(C(=O)Nc2ccccc2N2CCOCC2)c1 | 10µM* | -3 | -15 | 5.6µM* | -11%
Cc1cc(C)nc(SCC(=O)c2cc3ccccc3oc2=O)n1 | 13% | 8 | -2 | 17%[46.1 µM] | 4%
CCOc1cc2nc(-c3ccc(OC)c(OC)c3)nc(N3CCOCC3)c2cc1OC | u | -2 | 15 | 2.5µM* | -15%
O=C(Cc1ccc2c(c1)OCCO2)Nc1cccc(S(=O)(=O)N2CCOCC2)c1 | x | x | x | x | -8%
Cc1c(C(=O)NCCc2ccccc2)oc2ccccc12 | u | 29* | 75* | 6.3µM* | 13%
NCCCCCNC(=O)c1[nH]cnc1C(=O)N[C@@H](Cc1ccccc1)C(=O)OCc1ccccc1 | x | x | x | x | 52%
Oc1ccc(NC(=S)Nc2ccc(F)cc2)cc1 | x | 9 | 36 | x | 14%
CCCn1nnc(NC(=O)C(c2ccccc2)c2ccccc2)n1 | 14% | -3 | 21 | -9% | 0%
Cc1ccc(NC(=S)N2CCC(c3ccccc3)C2)c(Cl)c1 (stereo not drawn) | 10µM* | 19 | 72* | u | -3%
COc1ccc(/C=C/C(=O)Nc2ccccc2C)cc1S(=O)(=O)N1CCOCC1 | x | 62* | 66* | -4% | -3%
CNC(=S)N/N=C/c1c(C)nn(-c2ccccc2)c1Cl | 2% | 35* | 61* | -26% | 27%
NC(N)=Nc1ccc2[nH]c3c(c2c1)C[C@@]1(O)[C@H]2Cc4ccc(O)c5c4[C@@]1(CCN2CC1CC1)[C@H]3O5 | 2.3µM* | -7 | -7 | 26µM* | -23%
CCOC(=O)N/C(N)=N/c1nc2ccccc2s1 | u | 34* | 66* | -18% | 43%
COc1ccc(CCC(C)Nc2ccccc2F)cc1 (stereo not drawn) | -8% | 2 | -10 | u | 82%
CC(C)c1ccccc1-n1c(SCC(=O)N2CCc3ccccc3C2)nc2ccccc2c1=O | u | 9 | -10 | u | -5%
CCCOc1ccc(Nc2cc(C)nc(C)n2)cc1 | 9%[46.1 µM] | x | x | 22%[46.1 µM] | x
O=C(O)C1Nc2c(Cl)cc(Cl)cc2C2C=CCC12 (stereo not drawn) | -3%[46.1 µM] | -3 | -15 | -25%[46.1 µM] | 14µM*
CC(C)C(=O)N1CCC(n2nccc2NC(=O)CCOc2ccccc2)CC1 | -4%[46.1 µM] | 17* | 17 | 3%[46.1 µM] | 0%
CSCCCNC(=S)N1CCc2ccccc2C1 | -18%[46.1 µM] | 29* | 74 | u | -1%
C=CCNC(=O)C1CCN(c2nc(C)cc(-c3ccccc3)n2)CC1 | u | 36* | 132* | 7% | 3%
CCOC(=O)c1c(NC(=O)COC(=O)CCCOc2ccc(OC)cc2)sc(C(=O)N(C)C)c1C | 9% | x | x | 17% | 7%[11.6 µM]
Cc1ccc(C)c(NC(=O)C(=O)NCCc2csc3nc(-c4ccccc4C)nn23)c1 | 11%[46.1 µM] | x | x | x | x
O=C(Nc1ccc2c(c1)OCCO2)C1CCCN1C(=O)Nc1ccccc1 (stereo not drawn) | -1% | -10 | -11 | 1%[46.1 µM] | 0%
Cn1nccc1C(=O)Oc1cccc(/C=N/NC(=O)c2ccccc2O)c1 | x | 18 | 33* | x | 26%
COc1cccc(CN2CCN(C(=O)[C@H]3O[C@@H](n4cnc5c(N)ncnc54)[C@H](O)[C@@H]3O)CC2=O)c1 | x | x | x | x | 7%
Cc1cccc(C)c1NC(=O)c1c(O)c2ccccc2[nH]c1=O | x | -2 | -6 | x | 14%
